# Assay results reported in PubChem BioAssay AID1159580 (chemical genetic matrix, 2015).
# The whole screen tested about 5,500 compounds, of which about 2,000 (36%) were called active. Inconclusive results (about 18%) are left out. The list shows a part of the results. A number with no mark means an inactive call. No stated cut-off is given here; in the data, active means normalized growth mostly below about 0.91 (no sharp cut-off); inconclusive means no clear call, values can overlap the other calls; inactive means mostly above about 0.92.
# Assay: chemical genetic growth profiling, strain panel (AID 1159580);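 further: tested at 20 µM; growth read once vehicle control cultures reached saturation at 30 °C; 1 = growth at the plate median or of vehicle wells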
# Details: S. cerevisiae deletion strains, growth OD
structure (smiles),measurement,setting,value
CC(=O)Oc1ccc(O)cc1,normalized growth,"locus YAL013W, strain DEP1, stronger effect = lower value",0.942
same,normalized growth,"locus YAL021C, strain ccr4, stronger effect = lower value",1.03
same,normalized growth,"locus YAL026C, strain drs2, stronger effect = lower value",0.953
same,normalized growth,"locus YAL030W, strain snc1, stronger effect = lower value",0.994
same,normalized growth,"locus YBL061C, strain skt5, stronger effect = lower value",0.977
same,normalized growth,"locus YBR009C, strain hhf1, stronger effect = lower value",0.963
same,normalized growth,"locus YBR021W, strain FUR4, stronger effect = lower value",0.796 (active)
same,normalized growth,"locus YBR023C, strain chs3, stronger effect = lower value",0.982
same,normalized growth,"locus YBR171W, strain sec66, stronger effect = lower value",0.974
same,normalized growth,"locus YBR229C, strain ROT2, stronger effect = lower value",1.02
same,normalized growth,"locus YBR231C, strain swc5, stronger effect = lower value",0.971
same,normalized growth,"locus YBR279W, strain paf1, stronger effect = lower value",0.986
same,normalized growth,"locus YCL011C, strain gbp2, stronger effect = lower value",0.989
same,normalized growth,"locus YCL016C, strain dcc1, stronger effect = lower value",0.999
same,normalized growth,"locus YCL029C, strain bik1, stronger effect = lower value",1.03
same,normalized growth,"locus YCL061C, strain MRC1, stronger effect = lower value",0.993
same,normalized growth,"locus YCL069W, strain vba3, stronger effect = lower value",0.987
same,normalized growth,"locus YCR088W, strain abp1, stronger effect = lower value",0.995
same,normalized growth,"locus YDL005C, strain med2, stronger effect = lower value",0.978
same,normalized growth,"locus YDL035C, strain GPR1, stronger effect = lower value",0.922
same,normalized growth,"locus YDL040C, strain nat1, stronger effect = lower value",0.994
same,normalized growth,"locus YDL074C, strain BRE1, stronger effect = lower value",1
same,normalized growth,"locus YDL101C, strain DUN1, stronger effect = lower value",1
same,normalized growth,"locus YDL134C, strain PPH21, stronger effect = lower value",0.89
same,normalized growth,"locus YDL185W, strain tfp1, stronger effect = lower value",1.03
same,normalized growth,"locus YDL192W, strain arf1, stronger effect = lower value",1.02
same,normalized growth,"locus YDR001C, strain nth1, stronger effect = lower value",0.987
same,normalized growth,"locus YDR069C, strain doa4, stronger effect = lower value",1.02
same,normalized growth,"locus YDR101C, strain arx1, stronger effect = lower value",1.02
same,normalized growth,"locus YDR137W, strain rgp1, stronger effect = lower value",0.936
same,normalized growth,"locus YDR150W, strain NUM1, stronger effect = lower value",0.999
same,normalized growth,"locus YDR159W, strain sac3, stronger effect = lower value",0.967
same,normalized growth,"locus YDR162C, strain NBP2, stronger effect = lower value",0.916
same,normalized growth,"locus YDR195W, strain ref2",0.997
same,normalized growth,"locus YDR297W, strain sur2, stronger effect = lower value",0.987
same,normalized growth,"locus YDR318W, strain mcm21, stronger effect = lower value",1
same,normalized growth,"locus YDR334W, strain swr1, stronger effect = lower value",0.986
same,normalized growth,"locus YDR335W, strain msn5, stronger effect = lower value",0.995
same,normalized growth,"locus YDR388W, stronger effect = lower value",1.02
same,normalized growth,"locus YDR392W, strain spt3, stronger effect = lower value",0.844
same,normalized growth,"locus YDR502C, strain sam2, stronger effect = lower value",1.02
same,normalized growth,"locus YEL003W, strain gim4, stronger effect = lower value",0.986
same,normalized growth,"locus YEL037C, strain rad23, stronger effect = lower value",0.987
same,normalized growth,"locus YEL061C, strain CIN8 (second series), stronger effect = lower value",0.98
same,normalized growth,"locus YEL061C, strain CIN8, stronger effect = lower value",1
same,normalized growth,"locus YER015W, strain faa2, stronger effect = lower value",0.992
same,normalized growth,"locus YER016W, strain bim1, stronger effect = lower value",1.01
same,normalized growth,"locus YER110C, stronger effect = lower value",1.04
same,normalized growth,"locus YER111C, strain swi4, stronger effect = lower value",0.969
same,normalized growth,"locus YER155C, strain BEM2 (second series), stronger effect = lower value",0.959
same,normalized growth,"locus YER155C, strain BEM2, stronger effect = lower value",1.01
same,normalized growth,"locus YER167W, strain BCK2, stronger effect = lower value",0.976
same,normalized growth,"locus YFR010W, strain ubp6, stronger effect = lower value",0.969
same,normalized growth,"locus YGL078C, strain dbp3, stronger effect = lower value",1.02
same,normalized growth,"locus YGL086W, strain mad1, stronger effect = lower value",0.984
same,normalized growth,"locus YGL167C, strain pmr1, stronger effect = lower value",0.988
same,normalized growth,"locus YGL173C, strain kem1, stronger effect = lower value",0.975
same,normalized growth,"locus YGL227W, strain vid30, stronger effect = lower value",0.983
same,normalized growth,"locus YGL240W, strain doc1, stronger effect = lower value",0.926
same,normalized growth,"locus YGL248W, strain PDE1, stronger effect = lower value",0.923
same,normalized growth,"locus YGL253W, strain hxk2, stronger effect = lower value",0.973
same,normalized growth,"locus YGR135W, strain pre9, stronger effect = lower value",0.99
same,normalized growth,"locus YGR229C, strain SMI1, stronger effect = lower value",0.572 (active)
same,normalized growth,"locus YGR252W, strain gcn5, stronger effect = lower value",0.87
same,normalized growth,"locus YHR013C, strain ard1, stronger effect = lower value",0.975
same,normalized growth,"locus YHR027C, strain rpn1, stronger effect = lower value",0.987
same,normalized growth,"locus YHR030C, strain SLT2, stronger effect = lower value",0.994
same,normalized growth,"locus YHR079C, strain IRE1 (second series), stronger effect = lower value",1.02
same,normalized growth,"locus YHR094C, strain hxt1, stronger effect = lower value",1.02
same,normalized growth,"locus YHR129C, strain ARP1, stronger effect = lower value",0.994
same,normalized growth,"locus YHR142W, strain chs7, stronger effect = lower value",0.996
same,normalized growth,"locus YHR200W, strain rpn10, stronger effect = lower value",1.03
same,normalized growth,"locus YIL066C, strain RNR3, stronger effect = lower value",0.852 (active)
same,normalized growth,"locus YIL073C, strain SPO22, stronger effect = lower value",0.89
same,normalized growth,"locus YIL125W, strain kgd1, stronger effect = lower value",1.02
same,normalized growth,"locus YIR030C, strain dcg1, stronger effect = lower value",1.04
same,normalized growth,"locus YJL092W, strain hpr5, stronger effect = lower value",0.983
same,normalized growth,"locus YJL095W, strain BCK1 (second series), stronger effect = lower value",0.996
same,normalized growth,"locus YJL095W, strain BCK1, stronger effect = lower value",0.976
same,normalized growth,"locus YJL115W, strain asf1, stronger effect = lower value",0.988
same,normalized growth,"locus YJL129C, strain trk1, stronger effect = lower value",1.01
same,normalized growth,"locus YJL134W, strain LCB3, stronger effect = lower value",1.03
same,normalized growth,"locus YJL154C, strain vps35, stronger effect = lower value",0.985
same,normalized growth,"locus YJL164C, strain tpk1, stronger effect = lower value",0.975
same,normalized growth,"locus YJL166W, strain qcr8, stronger effect = lower value",0.978
same,normalized growth,"locus YJL168C, strain set2, stronger effect = lower value",1.02
same,normalized growth,"locus YJL187C, strain SWE1 (second series), stronger effect = lower value",0.997
